Tb PYK inh: T. brucei pyruvate kinase inhibition; TbPYK enzyme, Kinase-Glo Plus ATP luminescence, 45 min; 410,000 tested, 0.12% active; Potency, µM (top dose mostly 76.8 µM), inactives show at the highest dose activity, negative = inhibition, actives largely listed as inhibitors; AID 624173; Q57TT1; also: potency is read from the fitted curve at half-maximal effect; % is scaled to controls: 0 for no effect and ±100 for the full control effect; nearly all actives have a fitted effect of over 50% in size
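Readout: single end-point luminescence (Kinase-Glo Plus, 10 min). Reaction conditions were TbPYK/substrate plus 130 uM ADP, 45 min at RT, pH 7.2 TEA buffer. No-enzyme wells served as controls, and data were normalized before concentration-response fitting.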
Giardia FBPA inh: inhibitors of Giardia lamblia fructose-1,6-bisphosphate aldolase; A8B2U2; purified Giardia FBPA; Potency, µM (top dose mostly 59.6 µM), for the others: top-dose activity, negative = inhibition, hits mostly inhibitors; 290,000 tested, 0.71% active; also: potency is read from the fitted curve at half-maximal effect; % is scaled to controls: 0 for no effect and ±100 for the full control effect; nearly all actives have a fitted effect of over 55% in size
Target sequence (A8B2U2 whole entry, looked up): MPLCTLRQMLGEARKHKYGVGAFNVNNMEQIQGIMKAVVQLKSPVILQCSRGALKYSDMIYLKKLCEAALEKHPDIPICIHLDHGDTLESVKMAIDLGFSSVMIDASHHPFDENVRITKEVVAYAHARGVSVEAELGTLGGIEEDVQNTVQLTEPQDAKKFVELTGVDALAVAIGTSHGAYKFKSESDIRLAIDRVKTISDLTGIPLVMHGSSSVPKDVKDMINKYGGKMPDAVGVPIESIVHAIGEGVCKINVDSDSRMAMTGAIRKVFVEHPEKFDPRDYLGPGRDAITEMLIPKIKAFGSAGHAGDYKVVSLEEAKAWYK
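40 nM FBPA preincubated 10 min at RT with compound (up to 57.5 uM final), then substrate plus GAPDH/TPI/NAD/arsenate coupling and diaphorase/resazurin added. Fluorescence read after 20 min at RT, 525/598 nm.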
NS1 function inh: influenza NS1 inhibition; Potency, µM (titrated, usually from 46.1 µM), for inactives: at the highest dose activity, positive = more growth; 270,000 tested, 0.4% active; AID 2326; calls by dose curve; also: potency is read from the fitted curve at half-maximal effect; actives are rising curves; nearly all actives have a fitted effect of over 50% in size
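In this qHTS, NS1 from influenza A is expressed in budding yeast, where it slows growth. Cells are switched from glucose to 2% galactose medium (pH 6.0, -URA), treated with compound, and growth recovery is read at OD600.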
LmPK inhibitor: LmPK (Leishmania mexicana) enzyme inhibition | Q27686 | purified LmPK, Kinase-Glo ATP luminescence, 1 h | 290,000 tested, 0.37% active | Potency, µM (top dose mostly 57.5 µM), inactives show top-dose activity change, negative = inhibition, usual class: inhibitors; also: potency is read from the fitted curve at half-maximal effect; % is scaled to controls: 0 for no effect and ±100 for the full control effect
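Purified LmPK (0.1 nM) with 0.5 mM PEP and 0.1 mM ADP in imidazole buffer pH 7.2 with MgCl2/KCl, 1 h at room temperature. ATP formed was read by luciferase luminescence and normalized to no-enzyme and uninhibited controls.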
RE007 growth inh: less growth of the S. pombe RE007 Vpr strain; S. pombe RE007 Vpr strain, BacTiter-Glo ATP luminescence, 24 h; Potency, µM (series often up to 92.2 µM), without a hit: top-dose activity change, negative = less growth, most hits filed as inhibitors; 360,000 tested, 0.21% active; active = well fitted falling curve with a large enough effect; inconclusive = small, poorly fitted or top-dose-only effect; inactive = no such curve, though single readings can be large or run the other way; also: potency is read from the fitted curve at half-maximal effect; % is scaled to controls: 0 for no effect and ±100 for the full control effect; nearly all actives have a fitted effect of over 50% in size
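Fission yeast RE007 carrying one integrated HIV-1 vpr copy, seeded at OD 0.01 in PMG+AL medium with 23 nL pinned compound. Grown 24 h at 30 degrees; viability read by BacTiter-Glo luminescence after 5 min.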
Sm TGR inh: blocks Schistosoma mansoni thioredoxin glutathione reductase | Q962Y6 | purified TGR, DTNB reduction, TNB absorbance 405 nm | Potency, µM (series often up to 114 µM), for the others: top-dose activity change, negative = inhibition, hits mostly inhibitors | 360,000 tested, 3% active; also: potency is read from the fitted curve at half-maximal effect; % is scaled to controls: 0 for no effect and ±100 for the full control effect; nearly all actives have a fitted effect of over 60% in size
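Kinetic colorimetric format: TGR-catalysed, NADPH-driven DTNB reduction monitored via TNB absorbance. Enzyme dispensed at 20 nM; compound exposure 15 min at room temperature before reaction start.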
Flu NS1 inh: validation of influenza NS1 protein function inhibitors | shares compounds with NS1 function inh | influenza NS1 function cell assay, 15-point titration | activity change, negative = inhibition, % at 32.9 µM | 1,400 tested, under 10 active | AID 492980; calls by dose curve; also: 0% is about no effect
* = called active by the depositor; ! = not active in a repeat; [ ] = dose if it differs, or a comment. The list is not random: actives were taken first. Their share in the collection is about 3.5%. Unless noted, calls follow the shape of the dose curve; as a rule, active = well fitted curve in the direction sought with a large enough effect; inconclusive = small, poorly fitted or top-dose-only effect, or another doubt; inactive = no such curve, though single readings can be large; an effect the other way counts as inactive or inconclusive.

What do the screens show for `Cc1cc2c(cc1C)C(=O)C(Br)=C(N)C2=O`?
Tb PYK inh: -5%; RE007 growth inh: inconclusive

How did CCC(C)NC(=O)CSc1nnc(-c2ccc(C)cc2)c(-c2ccc(C)cc2)n1 (stereo not drawn) do in these assays?
Tb PYK inh: 1%; Sm TGR inh: 1%

How did COc1ccc(CCNC(=O)CSc2nc(N)c(C#N)c(-c3cccs3)c2C#N)cc1OC do in these assays?
Tb PYK inh: -1%; Giardia FBPA inh: 0%; NS1 function inh: 4.5µM*; LmPK inhibitor: 5%; RE007 growth inh: -11%; Sm TGR inh: 14%; Flu NS1 inh: 9

What do the screens show for `O=C(O)CCc1nc(-c2cccs2)no1`?
Tb PYK inh: -5%; Giardia FBPA inh: 6%; NS1 function inh: -14%; LmPK inhibitor: -2%; RE007 growth inh: -20%; Sm TGR inh: 7%

Results for Cc1cc(C)n(CC(=O)Nc2ccc(F)c(F)c2)c(=O)c1C#N ?
Tb PYK inh: -1%; Sm TGR inh: -4%

Results for CC1Cc2nc(SCC(=O)Nc3nccs3)n(Cc3ccccc3)c(=O)c2S1 (stereo not drawn) ?
Tb PYK inh: -5%; Giardia FBPA inh: -8%; NS1 function inh: 20µM*; LmPK inhibitor: 4%; RE007 growth inh: 9%; Sm TGR inh: 2%; Flu NS1 inh: -17

How did CCOc1ccccc1Nc1sc(C(=O)c2ccc(Cl)cc2)c(N)c1C(=O)NCCc1ccccc1 do in these assays?
Tb PYK inh: 1%; Sm TGR inh: -2%

Results for COc1cc(Br)c(C2CC(=O)Nc3cc4c(cc32)OCCO4)cc1OC (stereo not drawn) ?
Tb PYK inh: -7%; Sm TGR inh: -4%

What do the screens show for `Cc1ccccc1NC(=O)C1CCN(S(=O)(=O)c2c(C)noc2/C=C/c2ccco2)CC1`?
Tb PYK inh: 1%; Sm TGR inh: -35%

What do the screens show for `COc1cc(/C=C/C(=O)Nc2nnc(CC(C)(C)C)s2)cc(OC)c1OC`?
Tb PYK inh: -17%; Giardia FBPA inh: 4%; NS1 function inh: -1%; LmPK inhibitor: 6%; RE007 growth inh: -19%; Sm TGR inh: -2%

How did Cc1cc(C)c2sc(NNC(=O)c3ccc(S(=O)(=O)N4CCc5ccccc5C4)cc3)nc2c1 do in these assays?
Tb PYK inh: 0%; Giardia FBPA inh: inconclusive; NS1 function inh: 11µM*; LmPK inhibitor: -5%; RE007 growth inh: 22%; Sm TGR inh: -14%; Flu NS1 inh: 6

How did Cc1ccc(C(=O)CSc2nc(O)cc(=O)[nH]2)cc1C do in these assays?
Tb PYK inh: 2%; Giardia FBPA inh: -8%; NS1 function inh: 7.9µM*; LmPK inhibitor: 3%; RE007 growth inh: -5%; Sm TGR inh: -1%; Flu NS1 inh: inconclusive

What do the screens show for `COC(=O)CCCNC(=O)CN1CC(c2ccccc2)CC1=O` (stereo not drawn)?
Tb PYK inh: 0%; Giardia FBPA inh: 2%; NS1 function inh: inconclusive; LmPK inhibitor: 1%; RE007 growth inh: 20%; Sm TGR inh: 6%; Flu NS1 inh: 5

Results for Cn1c(SCC(=O)Nc2ccc(Br)cc2)nc(O)cc1=O ?
Tb PYK inh: 4%; Giardia FBPA inh: 6%; NS1 function inh: inconclusive; LmPK inhibitor: 3%; RE007 growth inh: 1%; Sm TGR inh: 8%

How did CCOc1ccc(S(=O)(=O)c2c(C(=O)c3ccc(C)cc3)cnc3cc4c(cc23)OCCO4)cc1 do in these assays?
Tb PYK inh: -2%; Giardia FBPA inh: -1%; NS1 function inh: 14µM*; LmPK inhibitor: -2%; RE007 growth inh: 15%; Sm TGR inh: -4%; Flu NS1 inh: -14

Results for c1ccc(-c2nc3ccccc3[nH]2)nc1 ?
Tb PYK inh: -11%; Giardia FBPA inh: 2%; NS1 function inh: 4.5µM*; LmPK inhibitor: inconclusive; RE007 growth inh: -6%; Sm TGR inh: 1%; Flu NS1 inh: inconclusive

Results for C/C(=N\NC(=O)c1[nH]c2c([N+](=O)[O-])cc(C)cc2c1-c1ccccc1)c1cccnc1 ?
Tb PYK inh: 6%; NS1 function inh: 8.9µM*; LmPK inhibitor: 0%; RE007 growth inh: 11%; Sm TGR inh: 12%; Flu NS1 inh: -14

Results for CSc1nc2c([nH]c3ccccc32)c(=O)n1-c1ccc(C)cc1 ?
Tb PYK inh: -1%; Sm TGR inh: 17%

Results for COc1ccc(C(=O)c2cccc(C(=O)c3ccc(OC)c(C)c3)c2)cc1C ?
Tb PYK inh: 6%; Giardia FBPA inh: 9%; NS1 function inh: 1%; LmPK inhibitor: 1%; RE007 growth inh: -5%; Sm TGR inh: -14%

What do the screens show for `CCN1C(=O)CC(N2CCC(C(=O)N3CCCCCC3)CC2)C1=O` (stereo not drawn)?
Tb PYK inh: -2%; Giardia FBPA inh: 9%; NS1 function inh: -1%; LmPK inhibitor: -1%; RE007 growth inh: -12%; Sm TGR inh: -14%

What do the screens show for `Cc1ccc(S(=O)(=O)c2nnn3c2nc(N2CCN(c4cccc(C)c4C)CC2)c2ccccc23)cc1C`?
Tb PYK inh: 5%[15.4 µM]; Sm TGR inh: 18%

What do the screens show for `C1=C(CCNC2=NCCCCC2)CCCC1`?
Tb PYK inh: 3%; Giardia FBPA inh: 29%; NS1 function inh: 20µM*; LmPK inhibitor: 0%; RE007 growth inh: 10%; Sm TGR inh: 0%; Flu NS1 inh: -11

How did O=C(N[C@H]1CCCc2ccccc21)O[C@@H]1C(=O)c2cc(Br)ccc2O[C@H]1c1ccc2c(c1)OCO2 do in these assays?
Giardia FBPA inh: 1%

What do the screens show for `CCCN1CCc2cccc3c2[C@H]1Cc1ccc(O)c(O)c1-3`?
Tb PYK inh: -23%; RE007 growth inh: -22%[18.4 µM]

Results for COC(=O)c1ccc(C2Nc3c(C)cccc3-c3cc(C)nn32)cc1 (stereo not drawn) ?
Tb PYK inh: 2%; Sm TGR inh: -5%

What do the screens show for `CC1=C(C(=O)NCc2ccccc2C)C2(CCCCC2)OC1=O`?
Tb PYK inh: -2%; Sm TGR inh: 5%

How did COc1cc2nc(N3CCN(C(=O)C4COc5ccccc5O4)CC3)nc(N)c2cc1OC (stereo not drawn) do in these assays?
Tb PYK inh: -9%; Giardia FBPA inh: -3%; NS1 function inh: 35µM*!; LmPK inhibitor: 1%; RE007 growth inh: -15%[18.4 µM]; Sm TGR inh: 4%; Flu NS1 inh: -33
